According to PubChem BioAssay (Tox21):
Unmarked numbers belong to inactive results. Activity calls are given as the source filed them. Calls follow the shape of the dose curve; as a rule, active = well fitted activation curve with a large enough effect in the repeat runs; inconclusive = weak or mixed curves; inactive = flat fitted curve, though single readings scatter.

assay: A CellTox Green Cytotoxicity Assay to monitor cytotoxicity in HEK293 cells - 0 hour (AID 1224869); conditions: CellTox Green fluorescence; series mostly up to 76.8 µM; cytotoxicity: at the top concentration; also: nearly all actives have a fitted effect of over 50% in size
Text: National Center for Advancing Translational Sciences [NCATS]
NIH Chemical Genomics Center [NCGC]
U.S. Environmental Protection Agency [EPA]
National Institutes of Environmental Health Sciences [NIEHS]
National Toxicology Program [NTP]
Cell-based models are critical for drug discovery. Determining the natural cytotoxic effects resulting from test compounds is an essential research activity. A CellTox Green Cytotoxicity Assay to monitor cytotoxicity in real time of continues cell culture during 40 hours of the compound treatment was used to screen Tox21 10K library compounds in Hek293 cells. CellTox Green Cytotoxicity Assay is a nonlytic, homogeneous, biofluorescent method to measure cytotoxicity in cell culture after experimental manipulation. The assay system uses a proprietary asymmetric cyanine dye that is excluded from viable cells but preferentially stains the dead cell's DNA. […] Viable cells produce no appreciable increases in fluorescence. Therefore, the fluorescence signal produced by the binding interaction with dead cell DNA is proportional to cytotoxicity.
The mixture of Hek293 cell suspension and reagents were dispensed at 600cells/6 ul/well in 1536-well tissue culture treated black solid bottom plates using a Multidrop dispenser. After the assay plates were incubated at a 37 C/5% CO2 incubator for 5 hours, 23 nL of compounds dissolved in DMSO, positive and negative controls was transferred to the assay plate by a pintool work station. The plates were incubated at 37 C for 40 hours. The fluorescence intensity were measured at 0h, 8h, 16h, 24h, 32h and 40h time points using ViewLux plate reader during compound treatment.
% is scaled to controls: 0 for no effect and ±100 for the full control effect; potency is read from the fitted curve at half-maximal effect.

Row | Compound | cytotoxicity | Potency
1 | OCCCC1CCCCC1 | -1.85% | –
2 | CC(C)CNCC(C)C | 1.03% | –
3 | Nc1nc2c(ncn2COC(CO)CO)c(=O)[nH]1 | -1.55% [at 35.3 µM] | –
4 | CCOC(=O)C(=O)OCC | 1.2% | –
5 | C=CCCCCCCCCC=O | -2.41% | –
6 | CCn1nc(C(=O)O)c(=O)c2cc3c(cc21)OCO3 | -7.74% [at 35.3 µM] | –
7 | CC/C=C\CC/C=C/CO | 1.06% | –
8 | Cc1ccc(Cl)cc1Cl | -0.714% | –
9 | CCn1ccnc1CC1COc2ccccc2O1 (stereo not given) | -0.459% [at 35.3 µM] | –
10 | CCCCC(CC)COC(=O)c1ccccc1O (stereo not given) | -1.91% [at 35.3 µM] | –
11 | COc1ccc2c(c1)CCCC2=O | -4.85% [at 35.3 µM] | –
12 | Cn1cc(S(C)=O)c(=O)c2ccc(F)cc21 (stereo not given) | -3.63% [at 35.3 µM] | –
13 | CCOC(C)(C)C | -5.12% | –
14 | CC1=CC(C)C(C=O)CC1 (stereo not given) | -2.78% | –
15 | CN(C(=O)c1c(O)c2ccccc2n(C)c1=O)c1ccccc1 | -1.31% [at 35.3 µM] | –
16 | CN1CCC(=C2c3ccccc3CC(=O)c3sccc32)CC1 | -3.09% [at 35.3 µM] | –
17 | COCCCOCCCOC | -0.0987% | –
18 | Cn1c(N)c(N=O)c(=O)n(C)c1=O | -0.8% | –
19 | CC(C(=O)O)c1ccc(CC2CCCC2=O)cc1 (stereo not given) | -5.12% [at 35.3 µM] | –
20 | CN1CCN(c2cc3c(cc2F)c(=O)c(C(=O)O)cn3-c2ccc(F)cc2)CC1 | 0.333% [at 35.3 µM] | –

Row | Compound | cytotoxicity | Potency
21 | O=C(O)CNC(=O)c1ccc([N+](=O)[O-])cc1 | 0.206% | –
22 | NS(=O)(=O)c1cc2c(cc1Cl)NC(C1CC3C=CC1C3)NS2(=O)=O (stereo not given) | 11.5% [at 35.3 µM] | –
23 | CCCCC/C=C\CCC=O | -0.4% | –
24 | N#Cc1ccc(C2CCCc3cncn32)cc1 (stereo not given) | -1.2% [at 35.3 µM] | –
25 | N[C@H](C(=O)O)c1ccc(O)cc1 | -2.5% [at 15.8 µM] | –
26 | CC(C)(CC(=O)O)C(=O)O | -1.55% | –
27 | N=c1nc(N2CCCCC2)cc(N)n1O | -0.304% [at 35.3 µM] | –
28 | O=C[C@H](O)[C@@H](O)[C@H](O)[C@H](O)CO | -5.98% | –
29 | CN1N=C(C(N)=O)CCC1=O | 1.51% [at 35.3 µM] | –
30 | CCOc1ccc(C(=O)OCCN(CC)CC)cc1 | -4.18% [at 35.3 µM] | –
31 | COC(=O)c1cc(C(=O)OC)cc(S(=O)(=O)O)c1 | -2.81% | –
32 | Cc1nc2c([nH]1)c(=O)n(C)c(=O)n2Cc1ccco1 | 0.395% [at 35.3 µM] | –
33 | Cc1cccc(C)c1NC(=O)C(C)N (stereo not given) | – | 21.3 µM (active)
34 | CCCN(CCC)CCc1cccc2c1CC(=O)N2 | -4.86% [at 35.3 µM] | –
35 | CCS(=O)(=O)c1ccc(OC)c(C(=O)OC)c1 | -0.27% [at 35.3 µM] | –
36 | Cc1c(NC(C)C)c(=O)n(-c2ccccc2)n1C | 1.68% [at 35.3 µM] | –
37 | NC(=O)c1ccc([N+](=O)[O-])cc1 | 10.3% | –
38 | CCCCCCCCCCCC | 9.89% | –
39 | NCCc1cnc[nH]1 | 2.16% [at 35.3 µM] | –
40 | CCOC(=O)c1c(C)n(C)c2ccc(O)cc12 | -0.103% [at 35.3 µM] | –
